PubChem BioAssay (NCI)
Several values for one entry are separate records, joined by “and”; a condition that tells them apart may be missing. Equal entries are not always repeated. Compounds without any hit were thinned out: in the full panel of roughly 83,000, 20% have a hit.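 Note: values are percent growth. 100 is the growth of untreated cells, values between 100 and 0 indicate rising inhibition; between -100 and 0 indicates cell death.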 The source holds several records for some structures; these can differ, active in one and inactive in another. Activity calls are given as the source filed them. Rule for the calls: active = growth percent below 10; inactive = the rest.

How the values were obtained:
Test in all cases: NCI-60 one-dose screen, 48 h (100 = growth as untreated, 0 = no growth, -100 = all killed)
Conditions in all cases: 10 µM unless noted
HT29 colon = system: HT29 colon
SNB-75 CNS = system: SNB-75 CNS
SNB-19 CNS = system: SNB-19 CNS
U251 CNS = system: U251 CNS
PC-3 prostate = system: PC-3 prostate
SK-MEL-5 melanoma = system: SK-MEL-5 melanoma
UACC-62 melanoma = system: UACC-62 melanoma
SK-MEL-28 melanoma = system: SK-MEL-28 melanoma
LOX IMVI melanoma = system: LOX IMVI melanoma

Structure (SMILES)	growth (HT29 colon)	growth (SNB-75 CNS)	growth (SNB-19 CNS)	growth (U251 CNS)	growth (PC-3 prostate)	growth (SK-MEL-5 melanoma)	growth (UACC-62 melanoma)	growth (SK-MEL-28 melanoma)	growth (LOX IMVI melanoma)
Cc1ccc(S(=O)(=O)c2ccccc2)cc1	6.22% (active)	-19.3% (active)	43.4% (inactive)	17.2% (inactive)	30.7% (inactive)	23.7% (inactive)	63.4% (inactive)	59.6% (inactive)	
Brc1ccc(SSc2ccc(Br)cc2)cc1	97.2% (inactive)	77.2% (inactive)	87.9% (inactive)	65.8% (inactive)	39.7% (inactive)	54.7% (inactive)	96.9% (inactive)	97.6% (inactive)	
CCN(CCNS(C)(=O)=O)c1ccc(N)c(C)c1	87.8% (inactive)	128% (inactive) and 95.5% (inactive)	101% (inactive) and 109% (inactive)	82.3% (inactive) and 108% (inactive)	86.7% (inactive) and 78.7% (inactive)	81.1% (inactive) and 98.4% (inactive)	71.4% (inactive) and 82.2% (inactive)	80.2% (inactive) and 104% (inactive)	
COc1ccc(C(=O)CC(c2ccccc2)C(C#N)c2ccccc2)cc1 (stereo not drawn)	82.3% (inactive)	83.8% (inactive)	92.4% (inactive)	83.2% (inactive)	64.8% (inactive)	86.6% (inactive)		97% (inactive)	
O=C(/C=C/c1ccccc1)c1ccccc1	68.9% (inactive)	101% (inactive)	79% (inactive)	75.1% (inactive)	111% (inactive)	84.4% (inactive)	102% (inactive)	115% (inactive)	
O=c1n(CC2CO2)c(=O)n(CC2CO2)c(=O)n1CC1CO1 (stereo not drawn)	70.3% (inactive)	66.3% (inactive)	83.9% (inactive)	56.2% (inactive)	71.4% (inactive)	86.7% (inactive)	66% (inactive)	88.7% (inactive)	
CCOC(=O)c1c(C)cc(=O)oc1C	103% (inactive)	94% (inactive)	96.2% (inactive)	98.3% (inactive)	92% (inactive)	106% (inactive)	95.3% (inactive)	115% (inactive)	
CC1CCC(C(C)C)C(NNC(N)=O)C1 (stereo not drawn)	102% (inactive)	102% (inactive)	98.4% (inactive)	92.4% (inactive)	86.2% (inactive)	102% (inactive)		120% (inactive)	100% (inactive)
O=C1NC(N/N=C\C(O)C(O)C(O)CO)=N/C1=C/c1ccc(Cl)cc1 (stereo not drawn)							3.82% [100 µM] (active) and -100% [100 µM] (active) and 32.5% [100 µM] (inactive)		
ClCCOCCOc1ccc(C2CCCCC2)cc1	106% (inactive)	98.2% (inactive)	98.4% (inactive)	89.7% (inactive)	101% (inactive)	98.8% (inactive)	98.6% (inactive)	102% (inactive)	107% (inactive)
Nc1nc(N)c2[nH]cnc2n1	101% (inactive)	91.3% (inactive)	96.1% (inactive)	111% (inactive)	79.3% (inactive)	98.1% (inactive)	84.3% (inactive)	99.9% (inactive)	
N#CC(C#N)N=Nc1ccc(Cl)cc1	24.7% (inactive)	72% (inactive)	94.2% (inactive)	88.7% (inactive)	54.7% (inactive)	79.6% (inactive)		42.2% (inactive)	53.5% (inactive)
C#CCOC(=O)Nc1ccccc1	112% (inactive)	91.2% (inactive)	111% (inactive)	98.2% (inactive)	96.7% (inactive)	103% (inactive)	104% (inactive)	103% (inactive)	
COc1ccc(N/C=C/C2=[N+](C)c3ccccc3C2(C)C)c(OC)c1	87.4% (inactive)	89.5% (inactive)	102% (inactive)	91.2% (inactive)	87.6% (inactive)	90.9% (inactive)	92.9% (inactive)	113% (inactive)	
CC(C)C(C)(C)c1ccc(O)cc1	102% (inactive)	97.8% (inactive)		102% (inactive)	93.1% (inactive)	99.9% (inactive)	101% (inactive)	105% (inactive)	
Fc1ccc([I+]c2ccc(F)cc2)cc1	38.2% (inactive)	80% (inactive)	70% (inactive)	66.4% (inactive)	63.5% (inactive)	52.2% (inactive)	82.5% (inactive)	95.8% (inactive)	47.9% (inactive)
CC(C)NC(=O)N/C=C(\C#N)C(N)=O	107% (inactive)	83.2% (inactive)	110% (inactive)	114% (inactive)	94.9% (inactive)	101% (inactive)	101% (inactive)	100% (inactive)	
O=C1OC(c2ccccc2)=N/C1=C\c1ccccc1	113% (inactive)	83% (inactive)	98.9% (inactive)	91% (inactive)	95.9% (inactive)	97.7% (inactive)	101% (inactive)	108% (inactive)	

Structure (SMILES)	growth (HT29 colon)	growth (SNB-75 CNS)	growth (SNB-19 CNS)	growth (U251 CNS)	growth (PC-3 prostate)	growth (SK-MEL-5 melanoma)	growth (UACC-62 melanoma)	growth (SK-MEL-28 melanoma)	growth (LOX IMVI melanoma)
Nc1ccc2c(O)cc(S(=O)(=O)O)cc2c1	102% (inactive) and 106% (inactive)	99.7% (inactive)	91.6% (inactive) and 104% (inactive)	101% (inactive)	85.5% (inactive)	96.6% (inactive) and 104% (inactive)	93.7% (inactive) and 103% (inactive)	101% (inactive) and 114% (inactive)	
O=C(O)CCCl	108% (inactive)	97.9% (inactive)	104% (inactive)	101% (inactive)	96.8% (inactive)	99.2% (inactive)	110% (inactive)	105% (inactive)	104% (inactive)
Cn1cnc([N+](=O)[O-])c1Sc1ncn[nH]1	104% (inactive)	85.6% (inactive)	111% (inactive)	108% (inactive)		104% (inactive)	108% (inactive)	104% (inactive)	93.1% (inactive)
CC(=O)NCC(=O)c1ccc([N+](=O)[O-])cc1	107% (inactive)	99.1% (inactive)	103% (inactive)	102% (inactive)	98.4% (inactive)	103% (inactive)	101% (inactive)	105% (inactive)	
O=C1CSC2=NCCN12	96.4% (inactive) and 91.5% (inactive)	87.5% (inactive) and 83.3% (inactive)	101% (inactive) and 112% (inactive)	88.7% (inactive) and 91.1% (inactive)	102% (inactive) and 121% (inactive)	88.9% (inactive) and 86.1% (inactive)	87.1% (inactive)	78.5% (inactive) and 85.8% (inactive)	94% (inactive) and 90.1% (inactive)
O=C(Cc1ccccc1)c1ccc(O)c(Cl)c1	30.2% (inactive)	72.7% (inactive)	74.8% (inactive)	73% (inactive)	53.2% (inactive)	27.5% (inactive)	26.8% (inactive)	49.4% (inactive)	
NC(=O)NCCCC(N)C(=O)O (stereo not drawn)	101% (inactive)	104% (inactive)	92.1% (inactive)	96.2% (inactive)	95.5% (inactive)	113% (inactive)	102% (inactive)	99% (inactive)	
OC1COC(OCc2ccccc2)C(O)C1O (stereo not drawn)	111% (inactive)	90.5% (inactive)		95.4% (inactive)	105% (inactive)	101% (inactive)	106% (inactive)	104% (inactive)	94% (inactive)
Cc1cc(-c2cc(C)c(O)c(C)c2)cc(C)c1O	96.1% (inactive)	65% (inactive)	83.8% (inactive)	88.6% (inactive)	80.9% (inactive)	73.9% (inactive)	62.8% (inactive)	88% (inactive)	
CCCCOC(=O)/C=C\C(=O)NC(N)=O	97% (inactive)	95.9% (inactive)	91.4% (inactive)	96.4% (inactive)	83% (inactive)	99.8% (inactive)	79.1% (inactive)	97.6% (inactive)	79.1% (inactive)
CCc1cc(C)cc(O)c1	99.4% (inactive)	98% (inactive)	103% (inactive)	96% (inactive)	97.1% (inactive)	105% (inactive)	108% (inactive)	111% (inactive)	
CC(C)(O)C(=O)O	104% (inactive)	94.6% (inactive)	103% (inactive)	97.9% (inactive)	98.2% (inactive)	103% (inactive)	103% (inactive)	104% (inactive)	
Nc1ncnc2c1ncn2C1OC(COP(=O)(O)O)C(O)C1O (stereo not drawn)	114% (inactive)	93.1% (inactive)	103% (inactive)	112% (inactive)	101% (inactive)	117% (inactive)	104% (inactive)	119% (inactive)	
COc1cc(C(O)C2C(=O)OCC2C2(c3ccc4c(c3)OCO4)SCCCS2)cc(OC)c1OC (stereo not drawn)	102% (inactive)		96.4% (inactive)	100% (inactive)	84.1% (inactive)	99.1% (inactive)	87.5% (inactive)	108% (inactive)	
Cc1ccc(=O)[nH]n1	108% (inactive) and 99.5% (inactive)	108% (inactive) and 103% (inactive)	93.9% (inactive)	99.7% (inactive) and 92.4% (inactive)	96.3% (inactive) and 92% (inactive)	101% (inactive) and 105% (inactive)	106% (inactive) and 104% (inactive)	111% (inactive) and 115% (inactive)	
CN(C)c1ccc(/C=C\C(=O)c2ccccc2)cc1	53.6% (inactive) and 58.5% (inactive) and 57.6% (inactive)	70.1% (inactive) and 100% (inactive) and 93.4% (inactive)	98.7% (inactive) and 92.3% (inactive) and 61.6% (inactive)	82.2% (inactive) and 80.6% (inactive)	88.3% (inactive) and 94.4% (inactive) and 76% (inactive)	95.2% (inactive) and 89.4% (inactive) and 89.1% (inactive)	88.4% (inactive) and 91.1% (inactive) and 84.9% (inactive)	93% (inactive) and 103% (inactive) and 89.8% (inactive)	84.5% (inactive) and 75.6% (inactive) and 77.4% (inactive)
C/C(=C\c1ccccc1)c1ccccn1	113% (inactive)	89.1% (inactive)	92.1% (inactive)	107% (inactive)	98.7% (inactive)	103% (inactive)		107% (inactive)	
O=[N+]([O-])c1cccc(SSc2cccc([N+](=O)[O-])c2)c1	102% (inactive)	102% (inactive)	91.1% (inactive)	99.2% (inactive)	82.6% (inactive)	99.4% (inactive)	94.2% (inactive)	110% (inactive)	
